What follows are targets tested with C#CCNC(=O)CCSSCCC(=O)NCCc1ccc(C=O)c(C=O)c1 (assay: lysine labeling ratio R10:1 (500 µM / 50 µM probe), SILAC-ABPP in living cells; higher = lower intrinsic lysine reactivity toward the probe, active = 2 or less). Conditions: HeLa; probe concentrations 500 vs 50 µM.
How it was run: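 The two probe levels, 50 µM and 500 µM, of an alkyne-tagged, disulfide-linked lysine probe were applied to living light and heavy SILAC HeLa cells in PBS at room temperature, and the labels were run in both forward and reverse orientation. Mixed lysates underwent biotin-azide click chemistry, trypsin digestion, neutravidin capture, DTT release and alkylation before LC-MS/MS on a TIMS-TOF Pro. R is the filtered median high-probe/low-probe MS1 peptide ratio for each lysine, summarised as the median over forward and reverse replicates. Nothing above 20 is reported; such values are set to 20.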

UniProt P38646, sequence (P38646 whole entry): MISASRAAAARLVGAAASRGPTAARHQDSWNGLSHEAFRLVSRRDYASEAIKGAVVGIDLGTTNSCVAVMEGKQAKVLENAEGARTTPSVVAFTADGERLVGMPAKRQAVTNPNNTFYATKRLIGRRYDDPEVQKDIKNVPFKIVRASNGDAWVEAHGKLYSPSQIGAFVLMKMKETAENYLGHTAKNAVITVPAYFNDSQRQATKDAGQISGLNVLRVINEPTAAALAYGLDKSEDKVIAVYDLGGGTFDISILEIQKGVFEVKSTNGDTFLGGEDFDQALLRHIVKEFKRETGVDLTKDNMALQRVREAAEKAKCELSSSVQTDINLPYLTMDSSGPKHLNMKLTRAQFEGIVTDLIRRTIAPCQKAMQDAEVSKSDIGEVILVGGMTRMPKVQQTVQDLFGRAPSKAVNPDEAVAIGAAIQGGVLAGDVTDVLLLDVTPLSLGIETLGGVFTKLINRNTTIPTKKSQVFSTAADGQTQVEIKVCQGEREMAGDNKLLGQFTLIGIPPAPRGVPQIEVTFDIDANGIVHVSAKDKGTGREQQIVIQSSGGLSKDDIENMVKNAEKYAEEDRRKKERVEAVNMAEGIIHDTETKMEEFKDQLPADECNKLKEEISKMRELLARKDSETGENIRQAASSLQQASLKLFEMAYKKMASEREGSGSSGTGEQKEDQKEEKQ
UniProt Q8IVT2, sequence (Q8IVT2 whole entry): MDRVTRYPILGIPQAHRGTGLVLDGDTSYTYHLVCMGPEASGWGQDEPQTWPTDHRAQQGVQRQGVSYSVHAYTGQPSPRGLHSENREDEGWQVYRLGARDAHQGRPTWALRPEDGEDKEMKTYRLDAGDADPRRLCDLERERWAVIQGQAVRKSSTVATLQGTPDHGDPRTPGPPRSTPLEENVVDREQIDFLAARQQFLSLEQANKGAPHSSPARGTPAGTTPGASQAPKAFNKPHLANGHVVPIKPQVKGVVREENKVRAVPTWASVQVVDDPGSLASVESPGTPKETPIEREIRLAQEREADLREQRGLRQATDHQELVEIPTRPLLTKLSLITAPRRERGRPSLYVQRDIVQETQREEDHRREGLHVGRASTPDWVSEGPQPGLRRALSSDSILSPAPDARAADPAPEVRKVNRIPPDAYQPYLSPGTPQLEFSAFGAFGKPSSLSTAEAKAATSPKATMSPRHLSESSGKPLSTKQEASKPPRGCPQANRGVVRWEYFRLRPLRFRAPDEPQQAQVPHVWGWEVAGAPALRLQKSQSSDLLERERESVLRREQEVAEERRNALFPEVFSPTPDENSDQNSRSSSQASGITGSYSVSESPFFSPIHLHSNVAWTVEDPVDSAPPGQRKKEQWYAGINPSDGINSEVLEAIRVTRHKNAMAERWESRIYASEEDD
UniProt P14618, sequence (P14618 whole entry, looked up): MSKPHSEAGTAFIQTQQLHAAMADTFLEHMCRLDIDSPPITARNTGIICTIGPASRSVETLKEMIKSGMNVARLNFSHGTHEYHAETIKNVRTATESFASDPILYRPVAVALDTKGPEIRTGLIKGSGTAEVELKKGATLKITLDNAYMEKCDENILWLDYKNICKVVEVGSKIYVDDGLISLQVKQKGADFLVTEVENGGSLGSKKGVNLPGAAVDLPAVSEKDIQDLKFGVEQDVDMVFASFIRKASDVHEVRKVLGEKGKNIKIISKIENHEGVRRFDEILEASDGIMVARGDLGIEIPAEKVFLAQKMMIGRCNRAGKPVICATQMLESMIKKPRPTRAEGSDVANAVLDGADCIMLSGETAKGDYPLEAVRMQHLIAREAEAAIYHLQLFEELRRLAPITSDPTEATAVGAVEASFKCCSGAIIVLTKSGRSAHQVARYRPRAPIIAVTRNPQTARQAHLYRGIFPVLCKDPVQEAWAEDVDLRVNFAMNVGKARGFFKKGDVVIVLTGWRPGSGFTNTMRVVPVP
UniProt Q13740, sequence (Q13740 whole entry): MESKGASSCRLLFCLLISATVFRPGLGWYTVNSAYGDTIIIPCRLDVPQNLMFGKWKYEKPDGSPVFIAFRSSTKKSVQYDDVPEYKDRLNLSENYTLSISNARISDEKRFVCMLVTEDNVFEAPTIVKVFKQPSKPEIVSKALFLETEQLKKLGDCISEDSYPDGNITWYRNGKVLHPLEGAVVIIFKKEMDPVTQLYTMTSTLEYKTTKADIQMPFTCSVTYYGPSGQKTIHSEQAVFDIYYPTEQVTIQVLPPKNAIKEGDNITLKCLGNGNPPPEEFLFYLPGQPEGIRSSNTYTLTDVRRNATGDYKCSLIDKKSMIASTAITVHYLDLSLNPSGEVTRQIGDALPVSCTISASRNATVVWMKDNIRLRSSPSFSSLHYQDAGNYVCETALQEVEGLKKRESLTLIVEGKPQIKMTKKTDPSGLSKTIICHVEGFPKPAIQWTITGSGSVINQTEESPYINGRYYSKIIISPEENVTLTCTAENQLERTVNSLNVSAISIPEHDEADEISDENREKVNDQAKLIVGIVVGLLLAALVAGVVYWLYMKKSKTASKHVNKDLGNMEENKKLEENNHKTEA
UniProt Q01082, sequence (Q01082 whole entry): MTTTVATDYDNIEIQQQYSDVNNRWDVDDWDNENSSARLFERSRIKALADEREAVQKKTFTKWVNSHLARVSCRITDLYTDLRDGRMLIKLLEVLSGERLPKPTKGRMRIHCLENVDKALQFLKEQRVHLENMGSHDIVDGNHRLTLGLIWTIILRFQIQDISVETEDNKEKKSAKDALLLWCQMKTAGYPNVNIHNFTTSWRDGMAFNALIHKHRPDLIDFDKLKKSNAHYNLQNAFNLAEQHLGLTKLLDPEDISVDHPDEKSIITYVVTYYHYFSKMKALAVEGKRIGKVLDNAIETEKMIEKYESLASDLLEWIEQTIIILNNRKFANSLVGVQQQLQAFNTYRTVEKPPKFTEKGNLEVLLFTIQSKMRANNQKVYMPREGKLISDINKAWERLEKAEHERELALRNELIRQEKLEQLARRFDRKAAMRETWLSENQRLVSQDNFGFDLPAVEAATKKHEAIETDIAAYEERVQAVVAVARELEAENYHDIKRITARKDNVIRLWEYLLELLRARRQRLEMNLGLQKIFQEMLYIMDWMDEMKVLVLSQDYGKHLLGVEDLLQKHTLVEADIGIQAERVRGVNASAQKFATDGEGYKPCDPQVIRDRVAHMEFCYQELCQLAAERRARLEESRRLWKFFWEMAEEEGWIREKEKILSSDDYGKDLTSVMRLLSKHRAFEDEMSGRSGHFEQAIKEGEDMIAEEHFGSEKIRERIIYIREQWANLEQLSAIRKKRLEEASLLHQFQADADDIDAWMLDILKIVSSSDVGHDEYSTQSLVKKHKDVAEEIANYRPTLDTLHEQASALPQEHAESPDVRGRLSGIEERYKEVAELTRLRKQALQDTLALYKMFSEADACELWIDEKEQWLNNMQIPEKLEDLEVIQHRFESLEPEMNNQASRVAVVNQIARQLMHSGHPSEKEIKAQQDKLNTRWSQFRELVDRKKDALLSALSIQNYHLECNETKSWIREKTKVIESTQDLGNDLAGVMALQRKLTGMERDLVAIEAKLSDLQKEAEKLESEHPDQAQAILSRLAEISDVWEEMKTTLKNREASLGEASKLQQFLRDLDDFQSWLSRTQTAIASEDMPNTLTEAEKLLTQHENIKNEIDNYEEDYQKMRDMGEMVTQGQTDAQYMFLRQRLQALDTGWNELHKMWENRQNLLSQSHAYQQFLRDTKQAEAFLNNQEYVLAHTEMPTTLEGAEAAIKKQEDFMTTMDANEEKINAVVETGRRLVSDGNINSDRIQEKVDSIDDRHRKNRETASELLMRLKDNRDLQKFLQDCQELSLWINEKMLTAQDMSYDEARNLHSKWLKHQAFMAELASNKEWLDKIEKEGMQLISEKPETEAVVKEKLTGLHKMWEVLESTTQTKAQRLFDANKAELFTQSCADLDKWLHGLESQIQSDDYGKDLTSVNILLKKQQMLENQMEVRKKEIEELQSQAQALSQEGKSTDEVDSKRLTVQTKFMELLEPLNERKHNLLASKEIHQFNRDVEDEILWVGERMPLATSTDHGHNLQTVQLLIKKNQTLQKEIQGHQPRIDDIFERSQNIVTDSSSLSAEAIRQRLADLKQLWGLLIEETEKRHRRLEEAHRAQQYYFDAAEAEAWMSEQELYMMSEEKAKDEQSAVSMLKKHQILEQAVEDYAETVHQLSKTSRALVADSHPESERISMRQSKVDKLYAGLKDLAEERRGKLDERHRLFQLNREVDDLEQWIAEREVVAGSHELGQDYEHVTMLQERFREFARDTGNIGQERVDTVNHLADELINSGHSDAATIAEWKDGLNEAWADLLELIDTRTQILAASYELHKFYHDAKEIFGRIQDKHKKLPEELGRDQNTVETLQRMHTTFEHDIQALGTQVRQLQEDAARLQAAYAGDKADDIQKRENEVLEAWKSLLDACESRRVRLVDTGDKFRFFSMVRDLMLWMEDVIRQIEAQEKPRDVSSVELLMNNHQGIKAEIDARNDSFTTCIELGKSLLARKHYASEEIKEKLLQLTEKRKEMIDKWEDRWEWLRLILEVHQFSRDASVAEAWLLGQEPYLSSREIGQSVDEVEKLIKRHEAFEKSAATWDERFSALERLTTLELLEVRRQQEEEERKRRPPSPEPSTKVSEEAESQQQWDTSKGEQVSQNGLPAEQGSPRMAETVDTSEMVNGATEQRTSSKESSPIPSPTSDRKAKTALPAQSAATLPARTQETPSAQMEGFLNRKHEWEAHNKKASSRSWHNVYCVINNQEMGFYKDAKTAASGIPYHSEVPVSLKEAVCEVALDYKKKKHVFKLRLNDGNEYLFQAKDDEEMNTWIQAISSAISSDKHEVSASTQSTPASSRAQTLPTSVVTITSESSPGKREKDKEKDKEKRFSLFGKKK
UniProt P08962, sequence (P08962 whole entry): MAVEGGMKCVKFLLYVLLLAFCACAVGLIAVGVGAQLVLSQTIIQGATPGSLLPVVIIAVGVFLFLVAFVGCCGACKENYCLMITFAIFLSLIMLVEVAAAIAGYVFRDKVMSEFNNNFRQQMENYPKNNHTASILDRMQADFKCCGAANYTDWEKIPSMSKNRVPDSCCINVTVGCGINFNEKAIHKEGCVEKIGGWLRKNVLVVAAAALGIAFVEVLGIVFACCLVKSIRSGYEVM

Lysine labeling ratio R10:1, inactive:
GALNT2 (lysine site: K363) (UniProt Q10471) 3.95
HSPA8 (lysine site: K71) (UniProt P11142) 2.62
ALCAM (lysine site: K60) (UniProt Q13740) 2.97
LRP1 (lysine site: K3988) (UniProt Q07954) 4.67
SPTBN1 (lysine site: K2177) (UniProt Q01082) 14.1
SLC25A5 (lysine site: K105) (UniProt P05141) 6.97
UniProt P14618 (lysine site: K247) 3
UniProt P62277 (lysine site: K9) 2.44
ATAD3B (lysine site: K281) (UniProt Q5T9A4) 12.6
PTBP1 (lysine site: K137) (UniProt P26599) 3.2
Q95604 (lysine site: K145) (UniProt P10321) 2.39
UniProt P63218 (lysine site: K12) 5.18
SMOC1 (lysine site: K53) (UniProt Q9H4F8) 2.22
TNFRSF10A (lysine site: K191) (UniProt O00220) 6.6
UniProt Q15697 (lysine site: K143) 2.8
HSPA9 (lysine site: K394) (UniProt P38646) 3.32
TSPAN3 (lysine site: K110) (UniProt O60637) 4.07
FN1 (lysine site: K249) (UniProt P02751) 2.7
MSLN (lysine site: K299) (UniProt Q13421) 3.1
CD63 (lysine site: K110) (UniProt P08962) 5.07
MSN (lysine site: K412) (UniProt P26038) 3.35
ADAM9 (lysine site: K290) (UniProt Q13443) 2.64
ACOT7 (lysine site: K198) (UniProt O00154) 2.95
SLC44A1 (lysine site: K75) (UniProt Q8WWI5) 2.45
NPR3 (lysine site: K208) (UniProt P17342) 5.04
SEMA3C (lysine site: K547) (UniProt Q99985) 2.69
IGF1R (lysine site: K598) (UniProt P08069) 5.67
PLXND1 (lysine site: K310) (UniProt Q9Y4D7) 3.11

Lysine labeling ratio R10:1, active:
MET (lysine site: K595) (UniProt P08581) 1.67
MYH10 (lysine site: K1782) (UniProt P35580) 1.76
METTL7A (lysine site: K210) (UniProt Q9H8H3) 1.36
CCT2 (lysine site: K284) (UniProt P78371) 1.69
RPS19 (lysine site: K144) (UniProt P39019) 1.75
MISP (lysine site: K540) (UniProt Q8IVT2) 1
THRAP3 (lysine site: K486) (UniProt Q9Y2W1) 1.7
ATP6V0D1 (lysine site: K288) (UniProt P61421) 1.76
TGFBR3 (lysine site: K672) (UniProt Q03167) 0.83
CHCHD3 (lysine site: K45) (UniProt Q9NX63) 1.56
CFL1 (lysine site: K78) (UniProt P23528) 1.61
UniProt P0C0S5 (lysine site: K16) 1.12

— the supplement of paper PMC11001985
